# MBNL1 CUG block: qHTS Assay for Inhibitors of MBNL1-poly(CUG) RNA binding | Muscleblind-like protein 1 (Homo sapiens), Q9NR56 | TR-FRET MBNL1-His/biotin-(CUG)12 binding, 665/545 ratio | Potency, µM (top dose mostly 57.5 µM), for inactives: top-dose activity change, negative = inhibition, actives largely listed as inhibitors | actives 0.036% (n = 280,000); active means well fitted inhibition curve with a large enough effect in the signal ratio, with a control signal flat, not every such curve was filed as active; inconclusive means small, poorly fitted or top-dose-only effect, or effect the other way, or a change in a side signal; inactive means no such curve, though single readings can be large or run the other way; the % refers to the signal ratio; further: potency means the concentration at half of the fitted maximal effect; on the % scale 0 is the no-effect control and ±100 the full control effect
# Target sequence (Q9NR56 whole entry, looked up): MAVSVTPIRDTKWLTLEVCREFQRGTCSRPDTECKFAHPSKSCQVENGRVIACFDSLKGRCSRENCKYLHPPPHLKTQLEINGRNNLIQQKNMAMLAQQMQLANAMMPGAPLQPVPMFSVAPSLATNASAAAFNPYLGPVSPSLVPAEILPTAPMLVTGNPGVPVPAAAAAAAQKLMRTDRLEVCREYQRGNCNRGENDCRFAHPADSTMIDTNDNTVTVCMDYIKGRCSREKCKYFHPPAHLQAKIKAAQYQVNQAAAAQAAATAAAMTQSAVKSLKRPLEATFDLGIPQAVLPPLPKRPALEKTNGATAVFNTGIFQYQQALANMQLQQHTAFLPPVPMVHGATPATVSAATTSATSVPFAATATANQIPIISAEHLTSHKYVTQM
#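 Inhibition of protein-RNA binding appears as loss of TR-FRET between terbium anti-His antibody on MBNL1-His and streptavidin-XL665 on biotin-(CUG)12. Activity is normalized to buffer-only and uninhibited-complex controls.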
# RORg inh: qHTS for inhibitors of ROR gamma transcriptional activity; Nuclear receptor ROR-gamma (Mus musculus), P51450; Drosophila S2 Gal4-RORgamma UAS-luciferase reporter, 20 h; Potency, µM (doses to about 53.6 µM), for inactives: at the top dose activity change, negative = inhibition, actives largely listed as inhibitors; actives 5.4% (n = 310,000); AID 2551, 2010; further: potency means the concentration at half of the fitted maximal effect; on the % scale 0 is the no-effect control and ±100 the full control effect; nearly all actives have a fitted effect of over 60% in size
#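 Stable Schneider cell line, Gal4 DNA-binding domain fused to ROR gamma, UAS-luciferase. Cmpd 1 hr RT → CuSO4 700 uM final → 20 hr RT → luciferase reagent 10 min → luminescence.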
# Six1-Eya2 blk: qHTS Assay for Inhibitors of the Six1/Eya2 Interaction; AID 651725, 2012; AlphaScreen GST-Six1/His-Eya2 binding, biochemical; active compounds read low; Homeobox protein SIX1 (Homo sapiens) + Protein phosphatase EYA2 (Homo sapiens), …; activity change, % (no concentration beside the values); actives 0.56% (n = 360,000); in the data active means activity change below about -65%; inconclusive means mostly about -30% to -63%; further: on the % scale 0 is the no-effect control and ±100 the full control effect
#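 GST-Six1 + His-Eya2 (5X stock: 250/500 nM); Tris pH 8.0, 300 mM NaCl, 0.05% BSA, 0.02% Tween 20; GSH donor/Ni acceptor beads; 1 h 37 °C dark; AlphaScreen readout.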
# CtBP-E1A inh: qHTS Assay for Inhibitors of the CtBP/E1A Interaction. actives 0.49% (n = 340,000). AlphaScreen GST-E1A/His-CtBP binding, 1536-well; active compounds read low. CtBP / adenovirus E1A interaction (AlphaScreen). activity change, % (concentration not given with the values); in the data active means activity change below about -65%; inconclusive means mostly about -30% to -63%; further: on the % scale 0 is the no-effect control and ±100 the full control effect
#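 In 5 uL wells, 23 nL compound meets equimolar GST-E1A and His-CtBP (5X stock 125 nM each) for 2 h, 37 °C. Beads (5X, 50 ug/mL) then 1 h, 37 °C, dark.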
# CBFb-RUNX1 inh: qHTS Assay for Compounds Blocking the Interaction Between CBF-beta and RUNX1 for the Treatment of Acute Myeloid Leukemia; 230,000 tested, under 10 active; Runt-related transcription factor 1 (Homo sapiens) + Core-binding factor subunit beta …; AlphaScreen CBFb-His/RUNX1-biotin binding, biochemical; Potency, µM (series often up to 59.8 µM), for inactives: top-dose activity, negative = inhibition, hits mostly inhibitors; further: % of control where 0% means no effect
#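 Compounds were screened at multiple concentrations against a preformed CBF-beta(His)/RUNX1(biotin) complex (30 nM of each) for 15 min at room temperature, followed by 90 min with nickel and streptavidin beads and AlphaScreen reading.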
# Gal4-VP16 FLuc: VP16 counterscreen qHTS for inhibitors of ROR gamma transcriptional activity | Drosophila S2 Gal4-VP16 UAS-luciferase, luminescence, 20 h | Potency, µM (series often up to 53.6 µM), for inactives: at the highest dose activity, negative = inhibition, most hits filed as inhibitors | actives 3.5% (n = 310,000) | AID 2546, 2010;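 further: Gal4-VP16 expression switched on by copper sulfate through the metallothionein promoter; potency means the concentration at half of the fitted maximal effect; on the % scale 0 is the no-effect control and ±100 the full control effect; nearly all actives have a fitted effect of over 50% in size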
# * hit, by the source's call; ? = inconclusive; . = not tested or not shown; [ ] = dose if it differs, or a comment. This is a sample that favours compounds with a hit; in the whole collection about 5.5% have one here. Unless noted, the call rests on the fitted dose curve; in most records, active means well fitted curve in the direction sought with a large enough effect; inconclusive means small, poorly fitted or top-dose-only effect, or another doubt; inactive means no such curve, though single readings can be large; an effect the other way counts as inactive or inconclusive.
SMILES,MBNL1 CUG block,RORg inh,Six1-Eya2 blk,CtBP-E1A inh,CBFb-RUNX1 inh,Gal4-VP16 FLuc
COc1cccc(-c2nc(NCc3ccccc3)c3ccccc3n2)c1,.,29%,.,.,.,-30%
CC(=O)n1cc(N(C(=O)CCl)c2ccc(C)cc2)c2ccccc21,3%,11µM*,4,5,0%,?
CC#CCN1c2ccccc2[C@]23C[C@@H](C(=O)OC)N(S(=O)(=O)c4cccs4)C2=NC(C(=O)OC)=C(C(=O)OC)[C@H]13,.,.,.,.,4%[13.1 µM],.
O=C(N/N=C/c1ccccc1O)C1CC(=O)N(c2ccc(Cl)cc2)C1 (configuration not stated),-4%,0.89µM*,?,-84*,.,1.1µM*
COc1cc2[nH]c(=S)nc(NCc3ccc(C)cc3)c2cc1OC,13%,6.3µM*,-74*,.,.,18µM*
O=C(Oc1ccccc1)c1cccc2cccnc12,5%,2.5µM*,?,?,-6%,4µM*
CCn1ncc(Br)c1C(=O)Nc1ccc(OC(F)(F)F)cc1,-6%,34%,10,.,.,-1%
CCOc1ccc(OCCn2c(=S)[nH]c3c(N)ncnc32)cc1,-3%,2.5µM*,-2,-3,-7%,4%
COc1ccc(-c2csc(=Nc3ccccc3)n2CCO)cc1,-3%,?,-26,?,-17%,-16%
Nc1ccnc(=O)[nH]1,.,.,5,-1,.,.
C=CCSc1cc(C)nc2c(-c3ccccc3)c(C)nn12,-2%,?,37,5,?,-11%
CCOC(=O)CSc1nnc([C@H](CC(C)C)NC(=O)OC(C)(C)C)o1,10%,13µM*,-1,12,-4%,2%
Cc1ccc(C(=O)N/N=C/c2ccc(-c3cccc(Cl)c3)o2)cn1,.,5µM*,-27,-1,-5%,7.1µM*
CC(OC(=O)CCc1nc2ccccc2c(=O)[nH]1)C(=O)NC1CCCC1 (configuration not stated),-10%,?,13,5,-11%,-5%
O=C(CN1c2ccccc2Sc2ccccc21)NNC(=S)Nc1ccc(Cl)cc1,-9%,10µM*,?,-22,-27%,?
CC(C)NC(=O)C1CCN(c2ccc(S(=O)(=O)N3CCOCC3)cc2Cl)CC1,-7%,-13%,-24,-2,2%,1%
Cc1c(Cl)cccc1NC(=O)C(=O)NNC(=O)c1ccccc1F,1%,14µM*,3,3,15%,?
Cc1ccsc1/C=N/NC(=O)c1ccc2ccccc2c1,7%,3.2µM*,-2,-3,.,5.6µM*
O=C=Nc1ccc(Cl)c(Cl)c1,.,?,.,.,24%[21.7 µM],-23%
FC(F)(F)c1ccccc1NC(=S)NN1CCOCC1,12%,0%,5,8,4%,?
S=C(NCCc1ccccc1)NC1CCCCCC1,7%,2.8µM*,4,-1,-8%,9%[0.365 µM]
CC1=CN2C(=N)/C(=C/c3ccco3)C(=O)N=C2S1,?,?,-23,-23,-5%,16µM*
O=C(O)c1ccc(N/N=C/c2c(F)cccc2Cl)cc1,11%,2µM*,-1,6,.,0.71µM*
CC1CCN(c2ccc(NC(=S)NC(=O)c3ccco3)cc2)CC1,10%,3.2µM*,?,-13,-15%,7.1µM*
Cc1[nH]nc(N2CCCCCC2)c1[N+](=O)[O-],11%,-4%,2,10,-1%,7%
SMILES,MBNL1 CUG block,RORg inh,Six1-Eya2 blk,CtBP-E1A inh,CBFb-RUNX1 inh,Gal4-VP16 FLuc
COc1ccc(OC)c(-c2csc(CCn3nc(C)cc3C)n2)c1,-7%,14µM*,0,7,-11%,4%
COc1ccc2c(-c3ccccc3)cc(=S)[nH]c2c1,18%,1µM*,-10,-7,.,?
COC(=O)c1cccc(NC(=S)NCc2ccc(Cl)cc2)c1,0%,?,-1,1,2%,4%[0.365 µM]
O=S(=O)(c1ccccc1)N1CCN(C(c2ccccc2)c2ccc(OC(F)(F)F)cc2)CC1 (configuration not stated),-11%,-16%,2,.,.,7%
COCCN(Cc1cc2cc(C)ccc2n2nnnc12)C(=S)Nc1cccc(C)c1,-12%,?,1,.,-18%,-10%
O=C(Nc1nc(-c2ccc(F)c(F)c2)cs1)c1ccc(OCC2CCCO2)cc1 (configuration not stated),159%,-18%,13,6,-2%,-5%
O=C(N/N=C/c1ccccn1)c1ccc(Cl)cc1,?,1.4µM*,?,?,.,2.5µM*
CCCCC1=NN(C(=O)c2cocc2C)C(O)(C(F)(F)F)C1 (configuration not stated),?,?,0,7,0%,?
COc1ccc(-c2csc3nc(-c4ccc(C)cc4)oc(=O)c23)cc1OC,2%,-6%,6,7,5%,?
Cc1ccc(NC(=S)NNS(=O)(=O)c2ccc3ccccc3c2)cc1Cl,-13%,11µM*,8,0,1%,?
COc1ccc(C(O)c2nc(-c3cccc(NC(C)=O)c3)cs2)cc1 (configuration not stated),.,.,8,-17,.,.
O=C(N/N=C/c1cc([N+](=O)[O-])cc([N+](=O)[O-])c1O)/C(=C\c1cccs1)NC(=O)c1ccccc1,-17%,11µM*,?,-2,-26%,?

# Screening results: PubChem, National Center for Advancing Translational Sciences (NCATS)
